Shown are actives, neighbours in structure and some others; about 4% of the full set was active somewhere.
Beta apoptosis – inhibitors of cytokine-induced beta cell apoptosis, primary screen, luminescence. INS-1E cytokine-induced death, ATP luminescence, 48 h; percent of positive-control rescue, neutral wells zero. hit rate 0.8% among 300,000. protection from apoptosis, % (no concentration beside the values);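 active means Every replicate reaches about 75%, or at least half do and their mean reaches it too, limit read from the data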;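 further: 0% = cytokine-treated negative control wells and 100% = positive control rescue; higher means more ATP so stronger rescue from cytokine killing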
Mdm2-MdmX inh – inhibitors of human Mdm2-MdmX association, primary screen, cell-based, luminescence, split luciferase, SaOS-2, uHTS; hit rate 3% among 330,000; inhibition, % at 8 µM; AID 485346, 2010; SaOS-2 split-luciferase Mdm2/MdmX complementation; Protein Mdm4 (Homo sapiens) + E3 ubiquitin-protein ligase Mdm2 (Homo sapiens), …;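 active means inhibition of at least 50% at 8 µM in the primary screen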
Target sequence (O15151 whole entry, looked up): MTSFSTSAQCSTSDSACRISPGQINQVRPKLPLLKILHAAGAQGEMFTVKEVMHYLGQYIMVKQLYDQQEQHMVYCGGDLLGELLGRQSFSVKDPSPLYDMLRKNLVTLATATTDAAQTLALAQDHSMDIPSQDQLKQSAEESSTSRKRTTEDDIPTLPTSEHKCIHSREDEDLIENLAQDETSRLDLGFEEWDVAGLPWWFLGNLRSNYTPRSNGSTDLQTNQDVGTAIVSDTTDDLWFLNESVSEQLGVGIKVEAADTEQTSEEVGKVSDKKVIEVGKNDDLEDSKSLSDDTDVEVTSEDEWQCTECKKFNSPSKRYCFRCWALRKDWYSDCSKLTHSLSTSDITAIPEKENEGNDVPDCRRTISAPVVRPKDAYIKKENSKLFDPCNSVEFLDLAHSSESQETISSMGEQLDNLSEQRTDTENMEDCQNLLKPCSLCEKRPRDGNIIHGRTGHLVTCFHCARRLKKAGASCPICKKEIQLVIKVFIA
Target sequence (Q00987 whole entry, looked up): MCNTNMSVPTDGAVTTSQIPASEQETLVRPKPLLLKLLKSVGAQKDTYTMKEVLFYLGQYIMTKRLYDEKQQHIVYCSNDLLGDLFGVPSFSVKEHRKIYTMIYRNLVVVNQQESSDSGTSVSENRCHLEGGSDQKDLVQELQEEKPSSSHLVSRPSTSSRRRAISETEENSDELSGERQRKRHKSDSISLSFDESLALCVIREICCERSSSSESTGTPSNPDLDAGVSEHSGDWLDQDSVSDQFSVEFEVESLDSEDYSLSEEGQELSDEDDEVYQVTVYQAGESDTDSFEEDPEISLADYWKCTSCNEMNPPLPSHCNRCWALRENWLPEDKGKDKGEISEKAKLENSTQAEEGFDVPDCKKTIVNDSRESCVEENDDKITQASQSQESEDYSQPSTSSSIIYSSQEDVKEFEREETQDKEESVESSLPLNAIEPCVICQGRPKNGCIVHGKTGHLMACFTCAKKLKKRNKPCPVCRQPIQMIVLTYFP
697 NFkB inh – inhibitors of PMA/ionomycin-induced NF-kB reporter, 697 cells, primary screen, B-cell NF-kB inhibitor project, cell-based, luminescence, uHTS; 697 B-cell NF-kB luciferase reporter, 16 h; inhibition, % at 4 µM; hit rate 0.33% among 330,000; AID 435022, 2010; in the data active means inhibition above about 35%
Jurkat NFkB inh – inhibitors of induced NF-kB luciferase reporter, primary screen, TCR NF-kB activation inhibitor project, cell-based, luminescence, uHTS; Jurkat, PMA/ionomycin-induced NF-kB luciferase reporter; inhibition, % at 4 µM; hit rate 0.53% among 330,000; AID 435003, 2010; in the data active means inhibition above about 50%
Gli-Sufu block – Gli-Sufu pathway antagonists, primary screen, luciferase luminescence, Sufu-KO-LIGHT cells, uHTS; Sufu-KO-LIGHT fibroblasts, Gli luciferase reporter luminescence; inhibition, % at 5 µM; hit rate 0.74% among 340,000; AID 588413, 2011;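 active means inhibition above about 55%, limit read from the data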;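 further: 0% = DMSO-treated cells and 100% = wells with medium but no cells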
Mdm2 MdmX conf – Mdm2-MdmX complex disruptors, retested hits, confirmation, luminescence, single concentration; shares compounds with Mdm2-MdmX inh; inhibition, % at 8 µM; hit rate 55% among 10,000; AID 489028, 2010; Mdm2-MdmX binding, luminescent assay; in the data active means inhibition above about 40%
Full FLuc ctr – full-length luciferase signal inhibition, confirmation, counter-screen for Mdm2/MdmX interaction inhibitor project, cell-based, single concentration, SaOS-2; shares compounds with Mdm2-MdmX inh; SaOS-2 full-length luciferase counterscreen, luminescence; inhibition, % at 8 µM; hit rate 77% among 6,200; AID 504607, 2011;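 active means mean inhibition at 8 µM reaching about 37%, which flags the compound as non-specific, limit read from the data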;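 further: p53-null SaOS-2 cells with luciferase driven by a doxycycline-inducible promoter; compound on cells about two nights before reading with doxycycline added after day one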
* = called active by the depositor.

For Cc1nnc(N2C(=O)C(=O)/C(=C(/O)c3ccc4c(c3)OCCO4)C2c2ccc(F)cc2)s1 (centres undefined) the results were Beta apoptosis -7, Mdm2-MdmX inh 10, 697 NFkB inh 2, Jurkat NFkB inh -4 and Gli-Sufu block -13.
Cc1cc(C)c2c3c(sc2n1)C(c1cccc(F)c1)C(C#N)=C(N)O3 (centres undefined) was read as Beta apoptosis 24, Mdm2-MdmX inh 79*, 697 NFkB inh -10, Jurkat NFkB inh -12, Gli-Sufu block 0 and Mdm2 MdmX conf 27.
Screening Cc1ccc(CS(=O)(=O)c2ncc(Cl)c(C(=O)Nc3nnc(C(C)C)s3)n2)cc1 returned Beta apoptosis -7, Mdm2-MdmX inh 96*, 697 NFkB inh -50, Jurkat NFkB inh 22, Gli-Sufu block 32, Mdm2 MdmX conf 38 and Full FLuc ctr 0.
Screening Cn1cnnc1SCC(=O)NC1CCCCCC1 returned Beta apoptosis -5, Mdm2-MdmX inh 0, 697 NFkB inh 2, Jurkat NFkB inh -4 and Gli-Sufu block -11.
CCOC(=O)c1c2c(n(C)c1COC)C(=O)C(=O)c1ccc(Br)cc1-2 was read as Beta apoptosis 105*, Mdm2-MdmX inh 99*, 697 NFkB inh -12, Jurkat NFkB inh 28, Mdm2 MdmX conf 98* and Full FLuc ctr 4.
Cc1ccc(S(=O)(=O)NCC2CCCO2)cc1 (centres undefined) was read as Beta apoptosis -6, Mdm2-MdmX inh 6, 697 NFkB inh 0 and Jurkat NFkB inh -5.
Screening COc1ccc(Nc2ccnc3ccccc23)cc1 returned Beta apoptosis 18, Mdm2-MdmX inh 65*, 697 NFkB inh 4, Jurkat NFkB inh 11, Gli-Sufu block -6, Mdm2 MdmX conf 57* and Full FLuc ctr 34.
`Cc1ccc(NCc2nnc(SCC(=O)c3ccc4c(c3)OCCO4)o2)c(C)c1` gave Mdm2-MdmX inh 57*, 697 NFkB inh -4, Jurkat NFkB inh -12, Gli-Sufu block -4 and Mdm2 MdmX conf 7.
Screening COc1ccc(NS(=O)(=O)c2cc(NC(=O)c3cc(F)c(F)c(F)c3F)ccc2N2CCCC2)cc1 returned Beta apoptosis 0, Mdm2-MdmX inh 61*, 697 NFkB inh 33, Jurkat NFkB inh 7, Gli-Sufu block -26 and Mdm2 MdmX conf 30.
`Cc1ccc(S(=O)(=O)N(CC(=O)N/N=C/c2cccc(Cl)c2)c2cccc3cccnc23)cc1` gave Beta apoptosis 41, Mdm2-MdmX inh 66*, 697 NFkB inh 4, Jurkat NFkB inh -2, Gli-Sufu block 5 and Mdm2 MdmX conf 23.
`COc1ccc(NC(=S)NC(NC(=O)/C=C/c2ccccc2)C(Cl)(Cl)Cl)cc1` (centres undefined) gave Mdm2-MdmX inh 39, 697 NFkB inh -18, Jurkat NFkB inh -6 and Gli-Sufu block -14.
Screening Cc1nn(CC(=O)N2CCN(C)CC2)c(=O)c2ccccc12 returned Beta apoptosis -1, Mdm2-MdmX inh 20, 697 NFkB inh 9, Jurkat NFkB inh 9 and Gli-Sufu block 1.
CCC(C)(C)C1CCC2(CC1)NC(=O)N(CC(=O)N1CCN(S(=O)(=O)c3cc(C)ccc3C)CC1)C2=O (centres undefined) was read as Beta apoptosis 29, Mdm2-MdmX inh 82*, 697 NFkB inh -8, Jurkat NFkB inh 10, Gli-Sufu block 9, Mdm2 MdmX conf 37 and Full FLuc ctr 89*.
`O=C(CN(Cc1cccs1)C(=O)CSc1nnc(COc2ccccc2)o1)NC1CCCCC1` gave Beta apoptosis 0, Mdm2-MdmX inh 9, 697 NFkB inh -11, Jurkat NFkB inh -12 and Gli-Sufu block 3.
For COc1ccc(C(=O)Nc2ccc(Oc3ncnc4sc(-c5ccccc5)cc34)cc2)cc1OC the results were Beta apoptosis 4, Mdm2-MdmX inh 5, 697 NFkB inh -9, Jurkat NFkB inh -32 and Gli-Sufu block 11.
`COc1cccc2sc(Nc3nnc(-c4ccc(F)cc4)o3)nc12` gave Beta apoptosis 26, Mdm2-MdmX inh 64*, 697 NFkB inh -39, Jurkat NFkB inh -17, Gli-Sufu block -3, Mdm2 MdmX conf 41* and Full FLuc ctr 67*.
For c1ccc(-c2nc(-c3cccs3)[nH]c2-c2ccccc2)cc1 the results were Beta apoptosis 13, Mdm2-MdmX inh 33, 697 NFkB inh 4, Jurkat NFkB inh 4 and Gli-Sufu block 9.
Screening CC(Sc1ccc(Cl)cc1)C(=O)NCC(c1ccco1)N1CCCCC1 (centres undefined) returned Beta apoptosis -1, Mdm2-MdmX inh -11, 697 NFkB inh -36, Jurkat NFkB inh -8 and Gli-Sufu block 17.
`COCCn1c(C)cc(C(=O)COC(=O)c2ccccc2Br)c1C` gave Beta apoptosis 2, Mdm2-MdmX inh 80*, 697 NFkB inh -83, Jurkat NFkB inh -76, Gli-Sufu block 45, Mdm2 MdmX conf 93* and Full FLuc ctr 74*.
`COc1cc2c(cc1NC(=O)c1cc(-c3ccncc3)nc3ccc(C)cc13)oc1ccccc12` gave Beta apoptosis 50, Mdm2-MdmX inh 51*, 697 NFkB inh 16, Jurkat NFkB inh 14, Gli-Sufu block 13 and Mdm2 MdmX conf 9.
CCCOc1ccc(CCCN=C(N)N)cc1Cl was read as Beta apoptosis -5, Mdm2-MdmX inh 52*, 697 NFkB inh -51, Jurkat NFkB inh 45, Gli-Sufu block 11 and Mdm2 MdmX conf 19.
Screening C[C@H](NC(=O)c1ccco1)C(=O)Nc1cccc([N+](=O)[O-])c1 returned Beta apoptosis -8, Mdm2-MdmX inh 3, 697 NFkB inh 31, Jurkat NFkB inh 6 and Gli-Sufu block -2.
Screening COC(=O)Nc1ccc2ccc3c(NC(=O)OC)ccc4ccc1c2c43 returned Gli-Sufu block 2.
For O=c1c2cc3ccccc3n2cnn1Cc1ccccc1F the results were Beta apoptosis -5, Mdm2-MdmX inh 54*, 697 NFkB inh -9, Jurkat NFkB inh 17, Gli-Sufu block 1, Mdm2 MdmX conf 41* and Full FLuc ctr 84*.
CCc1ccc(-n2c(SCC(=O)c3ccc4c(c3)NC(=O)CO4)nc3ccccc3c2=O)cc1 was read as Beta apoptosis 42, Mdm2-MdmX inh 64*, 697 NFkB inh -50, Jurkat NFkB inh -8, Gli-Sufu block 38 and Mdm2 MdmX conf -4.
